Experimental data as given in PubChem BioAssay AID1159580 (chemical genetic matrix, 2015).
Among all 5,500 compounds or so, about 2,000 (36%) were called active. Inconclusive results (about 18%) are left out. Cut-off read from the data, not from the text of the source: active = normalized growth mostly below about 0.91 (no sharp cut-off); inconclusive = no clear call, values can overlap the other calls; inactive = mostly above about 0.92. The list shows a part of the results.

Assay: chemical genetic growth profiling, strain panel (AID 1159580);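 note: tested at 20 µM; growth read once vehicle control cultures reached saturation at 30 °C; 1 = growth at the plate median or of vehicle wells; lower values mean less growth of the strain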
Conditions: S. cerevisiae deletion strains, growth OD

Measured: normalized growth

COP(=O)(OC)C(O)C(Cl)(Cl)Cl (stereo not drawn)
inactive: locus YHR030C, strain SLT2, stronger effect = lower value 0.998 | locus YHR079C, strain IRE1, stronger effect = lower value 1.03 | locus YJL095W, strain BCK1, stronger effect = lower value 1.01 | locus YJR066W, strain TOR1, stronger effect = lower value 0.938 | locus YLR113W, strain HOG1, stronger effect = lower value 1 | locus YNL183C, strain NPR1, stronger effect = lower value 0.962 | locus YOR231W, strain MKK1, stronger effect = lower value 1.03 | locus YPL256C, strain CLN2, stronger effect = lower value 0.988
